Assay outcomes from PubChem.
ALR inh: blocks human ALR sulfhydryl oxidase activity | AID 485317 | purified ALR, DTT oxidation, H2O2 HRP-luminol luminescence | 3.8% of 290,000 active | P55789 | inhibition, % (test concentration not listed);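 active = mean replicate inhibition above about 79%, with every replicate also reaching it, limit read from the data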
Target sequence (P55789 whole entry, looked up): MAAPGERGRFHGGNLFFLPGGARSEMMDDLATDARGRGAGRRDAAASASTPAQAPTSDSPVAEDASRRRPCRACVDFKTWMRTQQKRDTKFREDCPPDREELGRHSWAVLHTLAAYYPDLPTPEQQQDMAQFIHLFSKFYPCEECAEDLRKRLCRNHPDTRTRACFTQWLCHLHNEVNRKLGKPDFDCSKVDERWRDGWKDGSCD
HIF act: HIF pathway transcriptional activation; U2OS HRE-luciferase reporter, luminescence; normalized: DMSO 0%, desferrioxamine 100%; activation, % at 7.5 µM (by protocol); 0.32% of 300,000 active; AID 1910;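 active = mean activation of at least 10% of the iron chelator positive control signal, with at least half of replicates also reaching 10%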
Mot1-301 SUMO: inhibitors of SUMOylation pathway: yeast Mot1-301 growth rescue; S. cerevisiae Mot1-301 growth rescue, ATP luminescence, 38.5C; percent above DMSO median, 100 means doubled; growth rescue, % at 18.8 µM; 1% of 320,000 active;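 active = every valid replicate shows activation above 250% relative to neutral control wells; inactive = the rest, any valid replicate at or below 250%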;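 note: OY570 slx delta 5 strain wells were the positive control but not used for scaling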
PfM18AAP inh: PfM18AAP enzyme inhibition; recombinant PfM18AAP, H-Glu-NHMec fluorogenic cleavage; inhibition, % at 7.35 µM; 1.2% of 290,000 active;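 active = inhibition above the campaign mean inhibition over all tested compounds plus 3 SD, cut at about 28% in these data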;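 note: 0% = plate median of test compound wells and 100% = 2 mM ZnCl2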
Numbers without * were called inactive; ? = inconclusive; · = no result shown. Sampled rows, rich in hits. Any-hit rate of the full collection: about 5.3%.

SMILES	ALR inh	HIF act	Mot1-301 SUMO	PfM18AAP inh
CCOc1cc(/C=C2\N=C3CCCCCN3C2=O)ccc1O	99*	2	·	-4
COc1ccccc1C(=O)Nc1ccccc1SC(=O)c1ccccc1OC	-3	?	4	31*
O=C1c2ccccc2C(=O)C1c1ccccn1	5	2	9	-3
Cc1ccc(-c2cn3c(n2)SCC3)cc1	98*	2	9	-4
Cn1nnnc1SCc1ccc(C(=O)Nc2nccs2)cc1	99*	0	-3	3
COc1ccc(N2C(=O)CC(Sc3ccccc3C(=O)O)C2=O)c([N+](=O)[O-])c1 (configuration not stated)	8	0	79	-25
Cc1cccc(C)c1NC(=O)CSc1nc2[nH]c(=O)cc(O)c2s1	0	·	-3	·
Cc1ccc(Nc2nc(NCCO)c3ccccc3n2)cc1C	14	2	-3	3
CC(C)(C)OC(=O)N[C@@H](Cc1ccccc1)C(=O)N[C@@H](CO)[C@H](O)[C@@H]1C[C@@H]1C(=O)NC1CC1	5	0	-8	-13
COc1cc(/C=N/NC(=O)Cc2ccc(Br)cc2)cc(OC)c1O	23	0	-8	5
CCC(CO)Oc1cc(NCc2ccc(C(C)(C)C)cc2)c2ncn(C(C)C)c2c1 (configuration not stated)	-19	·	43	·
Cc1ccc(-c2nc3cc(N)ccc3o2)c(C)c1	99*	1	15	5
Cc1cccc(NC(=O)CSCc2cc(=O)n3nc(C4CC4)sc3n2)c1	98*	2	5	2
CC1=NN(c2ccccc2)C(=O)C1(C)C	0	-1	6	4
CC(NC(=O)C(=O)NCCCn1ccnc1)c1ccccc1 (configuration not stated)	-9	0	320*	-2
COc1ccc(-c2nc(-c3ccccc3)c(-c3cc([N+](=O)[O-])ccc3C)[nH]2)cc1O	62	0	1	-9
COC(=O)Nc1ccc2c(c1)Nc1ccccc1CC2	98*	2	18	10
Cc1cc(C)cc(Nc2nc3c([nH]2)c(=O)n(C)c(=O)n3C)c1	8	-1	5	5
Cn1c(CNC(=O)CCNC(=O)c2cccc(F)c2)cc(=O)n(C)c1=O	-3	0	39	6
COc1cc(C2C(C#N)=C(N)Oc3cc(O)ccc32)cc2c1OCO2 (configuration not stated)	61	-1	-2	7
CC1(C)CC(=O)C(C(N)=NC(=O)c2ccc([N+](=O)[O-])cc2)=C(O)C1	89*	1	9	-2
O=C(COC(=O)Cc1n[nH]c(=O)c2ccccc12)NNC(=O)c1ccc(Cl)cc1	-2	·	-7	·
COc1ccc(/C=N/NC(=O)c2ccc(Br)cc2)c(OC)c1	-1	0	4	3
CCC(=O)NCc1csc(-c2cccs2)n1	94*	·	169	-10
Cc1ccsc1C(=O)Nc1ccccc1N1CCCC1	99*	-1	-19	·
SMILES	ALR inh	HIF act	Mot1-301 SUMO	PfM18AAP inh
Cn1nc(-c2ccc(Cl)cc2)c2cc(C(=O)NCCCN3CCCC3)sc21	94*	·	8	0
O=C(ONc1ccc(N=NC(=O)c2ccccc2O)cc1)c1ccccc1	98*	1	208	12
COc1ccc(N2CCN(C(=O)CCN3C(=O)C4C5C=CC(C5)C4C3=O)CC2)cc1 (configuration not stated)	68	0	-7	-2
O=C(NC1CC1)c1sccc1-n1cccc1	100*	3	-7	-2
CCc1ccc(NC(=O)CSc2nnc(C)c(=O)n2N)cc1	99*	0	6	-4
COC(=O)c1c(C)oc(C)c1S(=O)(=O)NC(C)(C)C	0	0	-15	-3
CCOc1ccccc1-n1nnnc1SCC(=O)O	-3	0	19	2
CCn1c(N)c(C(=O)N2CCOCC2)sc1=S	98*	0	-2	-4
Cc1cccc(C(=O)NC(=S)NCc2cccnc2)c1	8	0	1	1
COc1ccc(C)cc1NC(=O)CCc1ccc(S(=O)(=O)N2CCOCC2)cc1	-5	·	10	·
O=C(CSCc1ccc(F)cc1)N1CCN(c2ccccc2)CC1	55	1	59	-2
COc1ccc(NC(=O)CSc2nnc(-c3ccccc3C)n2N)cc1	99*	0	13	16
CC1(C)CN(c2ccccc2)N(C(=O)c2ccc(F)cc2)C1=O	100*	0	14	-6
Cc1cc(C(=O)N2CCCC(Nc3ccc(F)cc3)C2)n(C)n1 (configuration not stated)	55	0	-18	4
COC(=O)c1ccc(OC(=O)/C=C/c2ccco2)cc1	·	-1	-8	2
CCN(c1ccccc1)S(=O)(=O)c1cc2c3c(c1)CCN3C(=O)CC2	-1	-64	-4	·
CCOC(=O)N1CCN(C(=O)c2ccc3c(SCC(=O)O)c4c(nc3c2)CCC4)CC1	80*	0	2	2
CCn1c(-c2cc(Br)cc(OC)c2O)nc2cc(S(=O)(=O)N(C)C)ccc21	91*	0	164	-7
Cc1ccc(NC(=O)c2ccccc2)s1	95*	-1	7	-9
Cc1ccc(N2C(=O)C3CCCN3C2=S)cc1C (configuration not stated)	2	1	279	0
c1ccc2c3c([nH]c2c1)-c1[nH]ncc1CC3	98*	0	132	-4
CCOC(=O)C1=C(C)N(CCCC(=O)O)C(=O)NC1c1ccc(C(F)(F)F)cc1 (configuration not stated)	·	1	·	·
CC1CN=C(N(C(=O)Nc2ccccc2)C(C)c2ccccc2)S1 (configuration not stated)	-4	0	2	0
CCCCSCCCNC(=S)Nc1ccccc1C	77*	1	-8	3
Cc1ccc(C(=O)N(C)CC(=O)Nc2cccc(F)c2)cc1S(=O)(=O)N1CCCCC1	-9	0	-21	·
O=c1c(Cl)c(NCc2ccccc2Cl)cnn1C12CC3CC(CC(C3)C1)C2	-6	0	-25	2
CCN(CC)c1ccc(NC(=O)C2=CCN(S(=O)(=O)c3ccc(F)cc3)CC2)c(C)c1	87*	·	-5	-1
O=C(Cn1c(=O)oc2cc(S(=O)(=O)N3CCc4ccccc43)ccc21)NC1CCCC1	96*	·	-5	-6
